Experimental data: PubChem BioAssay (Tox21)
Results filed as inconclusive are left out. Entries that show only a call come without a potency. Active and inactive are the calls of the source. Unless noted, the call rests on the fitted dose curve; in most records, active means well fitted curve in the direction sought with a large enough effect in the repeat runs; inconclusive means weak or mixed curves; inactive means no such curve, though single readings can be large; an effect the other way counts as inactive or inconclusive.

Tests used:
[1] = qHTS assay to identify small molecule antagonists of the glucocorticoid receptor (GR) signaling pathway - cell viability counter screen (AID 720693); further: nearly all actives have a fitted effect of over 55% in size
[2] = qHTS assay for identifying genotoxic compounds that show differential cytotoxicity against isogenic chicken DT40 cell lines with known DNA damage response pathways - wild type cell line (AID 743012); further: nearly all actives have a fitted effect of over 60% in size
Outline: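 Parental DNA repair-proficient DT40 cells, 300 per well, were pre-incubated ~0.5 h at 37 C/5% CO2, pin-dosed with compounds in DMSO, then incubated 40 h. Viability was read as CellTiter-Glo luminescence after 30 min at room temperature.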

[3] = qHTS assay for identifying genotoxic compounds that show differential cytotoxicity against isogenic chicken DT40 cell lines with known DNA damage response pathways - Rad54/Ku70 mutant cell line (AID 743015); further: nearly all actives have a fitted effect of over 60% in size
[4] = qHTS assay to identify small molecule antagonists of the androgen receptor (AR) signaling pathway - cell viability counter screen (AID 743033; further: nearly all actives have a fitted effect of over 45% in size)
[5] = qHTS assay to identify small molecule antagonists of the androgen receptor (AR) signaling pathway using the MDA cell line - cell viability counter screen (AID 743041; further: nearly all actives have a fitted effect of over 45% in size)
Outline: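 Viability counter screen run alongside the AR antagonist reporter: cells seeded 5 h before compound, R1881 added, 16 h incubation at 37C without CO2, fluorescent CellTiter-Fluor signal quantified.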

[6] = qHTS assay to identify small molecule antagonists of the thyroid receptor (TR) signaling pathway - cell viability counter screen (AID 743064); further: nearly all actives have a fitted effect of over 50% in size
Outline: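 In rat pituitary GH3.TRE-Luc reporter cells co-exposed to compound and 1 nM T3 for 23.5 h, cytotoxicity was assessed with CellTiter-Fluor in the same wells, read by fluorescence.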

[7] = qHTS assay to identify small molecule antagonists of the thyroid receptor (TR) signaling pathway (AID 743065); further: nearly all actives have a fitted effect of over 55% in size; further: potency means the concentration at half of the fitted maximal effect
Outline: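 GH3.TRE-Luc rat pituitary cells carrying two TR response elements driving luciferase were plated for 4 h, given compound plus 1 nM T3 (final), and incubated 23.5 h at 37 C. ONE-Glo luminescence measured reporter inhibition; CellTiter-Fluor fluorescence tracked cytotoxicity.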

[8] = tested on: thyroid hormone receptor (rat, GH3 cells); test: qHTS assay to identify small molecule agonists of the thyroid receptor (TR) signaling pathway (AID 743066; calls by dose curve)
[9] = target: Estrogen receptor (Homo sapiens) (UniProt P03372); test: qHTS assay to identify small molecule antagonists of the estrogen receptor alpha (ER-alpha) signaling pathway (AID 743069; active means well fitted curve in the direction sought with a large enough effect in the signal ratio in the repeat runs, not every such curve was filed as active; the % refers to the signal ratio)
Chain of Estrogen receptor (Homo sapiens) (P03372 whole entry, looked up): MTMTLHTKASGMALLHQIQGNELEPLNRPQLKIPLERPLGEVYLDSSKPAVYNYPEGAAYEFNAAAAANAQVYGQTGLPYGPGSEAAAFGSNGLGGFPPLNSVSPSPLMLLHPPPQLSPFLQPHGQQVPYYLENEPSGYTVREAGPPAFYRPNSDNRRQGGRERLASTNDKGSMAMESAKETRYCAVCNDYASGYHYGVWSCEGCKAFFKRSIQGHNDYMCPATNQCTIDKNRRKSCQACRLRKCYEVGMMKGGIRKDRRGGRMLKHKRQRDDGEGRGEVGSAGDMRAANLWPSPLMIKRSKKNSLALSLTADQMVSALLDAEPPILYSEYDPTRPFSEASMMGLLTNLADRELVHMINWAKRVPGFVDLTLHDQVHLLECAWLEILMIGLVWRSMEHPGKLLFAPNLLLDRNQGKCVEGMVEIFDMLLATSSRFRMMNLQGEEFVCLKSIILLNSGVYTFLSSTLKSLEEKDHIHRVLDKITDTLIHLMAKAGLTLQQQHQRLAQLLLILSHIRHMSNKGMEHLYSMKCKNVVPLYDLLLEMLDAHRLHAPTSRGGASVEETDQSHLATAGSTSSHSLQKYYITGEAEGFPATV
Outline: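 Estradiol-stimulated ER-alpha-UAS-bla HEK293 cells, 18 hr compound exposure at 37C. LiveBLAzer B/G substrate, 2 hr RT, fluorescence read.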

[10] = qHTS assay to identify small molecule antagonists of the estrogen receptor alpha (ER-alpha) signaling pathway - cell viability counter screen (AID 743074; calls by dose curve;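 further: HEK293 cells carrying ER-alpha-UAS-bla reporter stimulated with 17beta-estradiol; nearly all actives have a fitted effect of over 45% in size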)
[11] = target: Estrogen receptor (Homo sapiens) (UniProt P03372); test: qHTS assay to identify small molecule agonists of the estrogen receptor alpha (ER-alpha) signaling pathway (AID 743075; calls by dose curve)
[12] = target: Estrogen receptor (Homo sapiens) (UniProt P03372); test: qHTS assay to identify small molecule agonists of the estrogen receptor alpha (ER-alpha) signaling pathway using the BG1 cell line (AID 743079); further: nearly all actives have a fitted effect of over 20% in size; further: potency means the concentration at half of the fitted maximal effect
[13] = qHTS assay to identify small molecule antagonists of the estrogen receptor alpha (ER-alpha) signaling pathway using the BG1 cell line (AID 743080; calls by dose curve;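 further: BG1 cells stimulated with 17beta-estradiol alongside compound; series mostly up to about 70 µM; nearly all actives have a fitted effect of over 25% in size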)
Outline: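 Luminescence from a 4×ERE-luciferase reporter in BG1-Luc-4E2 cells served as read-out. Cells, pre-cultured 5 days in stripped-serum phenol-red-free medium, were exposed to compound with 17beta-estradiol co-stimulation for 21.5 h at 37 C.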

[14] = qHTS assay to identify small molecule antagonists of the estrogen receptor alpha (ER-alpha) signaling pathway using the BG1 cell line - cell viability counter screen (AID 743081);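 further: compound given together with 17beta-estradiol as the ER stimulus; series mostly up to about 70 µM; nearly all actives have a fitted effect of over 45% in size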
[15] = target: Aromatase (Homo sapiens) (UniProt P11511); test: qHTS assay to identify aromatase inhibitors (AID 743083); further: series mostly up to about 70 µM; nearly all actives have a fitted effect of over 55% in size
Chain of Aromatase (Homo sapiens) (P11511 whole entry, looked up): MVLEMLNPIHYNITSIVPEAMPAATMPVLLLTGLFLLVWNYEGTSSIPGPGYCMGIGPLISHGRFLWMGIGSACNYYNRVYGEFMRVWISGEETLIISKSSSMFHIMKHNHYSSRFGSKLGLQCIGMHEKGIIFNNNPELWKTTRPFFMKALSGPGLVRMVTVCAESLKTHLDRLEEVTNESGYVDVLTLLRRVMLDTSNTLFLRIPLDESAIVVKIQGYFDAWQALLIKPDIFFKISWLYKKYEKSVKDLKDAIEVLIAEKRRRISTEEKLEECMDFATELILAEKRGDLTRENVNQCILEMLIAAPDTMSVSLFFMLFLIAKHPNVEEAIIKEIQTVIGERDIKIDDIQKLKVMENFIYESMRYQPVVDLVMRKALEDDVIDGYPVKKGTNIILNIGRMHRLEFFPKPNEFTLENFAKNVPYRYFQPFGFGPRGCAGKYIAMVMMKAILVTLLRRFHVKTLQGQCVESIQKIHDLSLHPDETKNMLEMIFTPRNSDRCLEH

[16] = qHTS assay for identifying genotoxic compounds that show differential cytotoxicity against isogenic chicken DT40 cell lines with known DNA damage response pathways - Rev3 mutant cell line (AID 743014); further: nearly all actives have a fitted effect of over 55% in size
[17] = target: Androgen receptor (Homo sapiens) (UniProt P10275); test: qHTS assay to identify small molecule antagonists of the androgen receptor (AR) signaling pathway (AID 743035; active means well fitted inhibition curve with a large enough effect in the signal ratio in the repeat runs, not every such curve was filed as active; the % refers to the signal ratio)
Chain of Androgen receptor (Homo sapiens) (P10275 whole entry, looked up): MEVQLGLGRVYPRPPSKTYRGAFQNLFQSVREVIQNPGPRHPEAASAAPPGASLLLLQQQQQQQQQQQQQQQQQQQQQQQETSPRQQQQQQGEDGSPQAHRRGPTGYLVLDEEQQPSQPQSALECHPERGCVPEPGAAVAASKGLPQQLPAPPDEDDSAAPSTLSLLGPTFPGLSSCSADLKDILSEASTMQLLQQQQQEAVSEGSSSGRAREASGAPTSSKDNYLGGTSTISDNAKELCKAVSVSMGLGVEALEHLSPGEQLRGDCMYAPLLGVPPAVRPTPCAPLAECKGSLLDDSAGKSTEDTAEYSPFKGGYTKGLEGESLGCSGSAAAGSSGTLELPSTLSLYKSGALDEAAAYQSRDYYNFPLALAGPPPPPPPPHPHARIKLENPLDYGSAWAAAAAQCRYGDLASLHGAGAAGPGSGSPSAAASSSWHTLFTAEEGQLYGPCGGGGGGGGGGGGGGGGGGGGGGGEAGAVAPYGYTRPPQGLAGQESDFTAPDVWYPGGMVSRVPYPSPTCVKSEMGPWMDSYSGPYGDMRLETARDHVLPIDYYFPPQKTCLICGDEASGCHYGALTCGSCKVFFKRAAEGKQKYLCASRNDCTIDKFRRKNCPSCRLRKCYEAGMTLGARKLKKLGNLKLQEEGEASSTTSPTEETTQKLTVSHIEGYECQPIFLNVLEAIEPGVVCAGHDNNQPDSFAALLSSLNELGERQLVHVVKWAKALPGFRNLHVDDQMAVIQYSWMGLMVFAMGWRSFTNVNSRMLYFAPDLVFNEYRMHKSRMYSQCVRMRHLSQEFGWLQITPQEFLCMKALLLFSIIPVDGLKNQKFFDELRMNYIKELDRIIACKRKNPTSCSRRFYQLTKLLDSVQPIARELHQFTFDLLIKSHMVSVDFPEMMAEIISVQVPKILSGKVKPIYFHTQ
Outline: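 HEK293 cells stably carrying a UAS-driven beta-lactamase reporter (AR-UAS-bla GripTite) were plated for 4 h at 37C, then given compound and the agonist R1881 and incubated 16 h. Reporter activity was read by LiveBLAzer B/G FRET fluorescence after 2 h at room temperature.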

[18] = target: Androgen receptor (Homo sapiens) (UniProt P10275); test: qHTS assay to identify small molecule agonists of the androgen receptor (AR) signaling pathway (AID 743036; active means well fitted activation curve with a large enough effect in the signal ratio in the repeat runs, with a control signal flat, not every such curve was filed as active; the % refers to the signal ratio)
Outline: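 Cell-based FRET reporter assay: HEK293 line with a UAS-beta-lactamase construct, compounds added in DMSO, 16 h exposure at 37C, then 2 h substrate step at room temperature and fluorescence intensity read.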

[19] = target: Androgen receptor (Homo sapiens) (UniProt P10275); test: qHTS assay to identify small molecule agonists of the androgen receptor (AR) signaling pathway using the MDA cell line (AID 743040; further: nearly all actives have a fitted effect of over 20% in size)
Outline: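 Luminescence from ONE-Glo, read after 30 min at room temperature, reflects MMTV-driven luciferase in MDA-kb2 cells (AR- and GR-responsive). Treatment lasted 16 h at 37C, 0% CO2.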

[20] = target: Androgen receptor (Homo sapiens) (UniProt P10275); test: qHTS assay to identify small molecule antagonists of the androgen receptor (AR) signaling pathway using the MDA cell line (AID 743042; further: nearly all actives have a fitted effect of over 55% in size)
Outline: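 MDA-kb2 cells (human breast carcinoma, stably carrying an MMTV-luciferase reporter responsive to AR and GR) were plated at 3,000 cells/well and preincubated 5 hr at 37C, then given compound plus R1881 agonist for 16 h. ONE-Glo luminescence was read.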

Row | Compound | outcome [1] | Potency [2] | Potency [3] | outcome [4] | outcome [5] | Potency [6] | Potency [7] | Potency [8] | outcome [9] | Potency [10] | Potency [11] | Potency [12] | Potency [13] | outcome [14] | Potency [15] | Potency [16] | outcome [17] | outcome [18] | outcome [19] | outcome [20]
1 | CC(=O)Nc1ccc(S(=O)(=O)Nc2cc(C)on2)cc1 | inactive | inactive | inactive | inactive | inactive | inactive | inactive | inactive | inactive | inactive | inactive | inactive | inactive | inactive | inactive |  |  |  |  | 
2 | CCCCN(CCCC)CCCCCCN(CCCC)CCCC | inactive | inactive |  | inactive | inactive |  | inactive | inactive | inactive | inactive | inactive | inactive |  | inactive | inactive | inactive |  |  |  | 
3 | C=CCOC(=O)CCCCCCCC | inactive | inactive | inactive | inactive | inactive | inactive | inactive | inactive | inactive | inactive | inactive | inactive | inactive | inactive | inactive |  |  |  |  | 
4 | CCCCCCCOC(C)=O | inactive | inactive | inactive | inactive | inactive | inactive | inactive | inactive | inactive | inactive | inactive | 48.6 µM (active) | inactive | inactive | inactive |  |  |  |  | 
5 | Nc1cc(S(=O)(=O)O)ccc1O | inactive | inactive | inactive | inactive | inactive |  | inactive | inactive | inactive | inactive | inactive | inactive | inactive | inactive | inactive |  | inactive | inactive | inactive | inactive
6 | CCN(CC)CC | inactive | inactive | inactive | inactive | inactive | inactive | inactive | inactive | inactive | inactive | inactive | inactive | inactive | inactive | inactive |  |  |  |  | 
7 | CN(C)CCc1c[nH]c2ccc(C[C@H]3COC(=O)N3)cc12 | inactive | inactive |  | inactive | inactive |  | inactive | inactive | inactive |  | inactive | inactive | inactive | inactive | inactive | inactive |  |  |  | 
8 | Clc1cc(Cl)c(Cl)c(Cl)c1Cl | inactive | inactive | inactive | inactive | inactive | inactive | inactive | inactive | inactive | inactive | inactive | inactive | inactive | inactive | inactive |  |  |  |  | 
9 | Nc1nc(Cl)cc(Cl)n1 | inactive | inactive |  | inactive | inactive |  | inactive | inactive | inactive |  | inactive | inactive | inactive | inactive | inactive | inactive |  |  |  | 
10 | CC1(C)S[C@@H]2[C@H](NC(=O)Cc3ccccc3)C(=O)N2[C@H]1C(=O)O (tested in a mixture with another compound) | inactive | inactive |  | inactive | inactive | inactive |  |  | inactive | inactive | inactive | inactive |  | inactive | inactive | inactive |  |  |  | 
11 | O=C(O)Cc1c(Cl)ccc(Cl)c1Cl | inactive | inactive |  | inactive | inactive | inactive | inactive | inactive |  | inactive | inactive | inactive |  | inactive | inactive | inactive |  |  |  | 
12 | Cc1ccccc1C#N | inactive | inactive | inactive | inactive | inactive | inactive | inactive | inactive | inactive | inactive | inactive | inactive | inactive | inactive | inactive |  |  |  |  | 
13 | CN(C)CCC[C@@]1(c2ccc(F)cc2)OCc2cc(C#N)ccc21 | inactive | inactive |  | inactive | inactive | inactive | inactive | inactive |  | inactive | inactive | inactive | inactive | inactive | inactive | inactive |  |  |  | 
14 | O=C(O)Cc1ccccc1Oc1ccc(Cl)cc1Cl | inactive | inactive |  | inactive | inactive |  | inactive | inactive | inactive | inactive | inactive | inactive | inactive | inactive | inactive | inactive |  |  |  | 
15 | CCOC(=O)[C@H](CCc1ccccc1)N[C@H]1CS[C@H](c2cccs2)CN(CC(=O)O)C1=O | inactive | inactive | inactive | inactive | inactive | inactive | inactive | inactive |  | inactive | inactive | inactive |  | inactive | inactive |  | inactive | inactive | inactive | inactive
16 | C/C=C/C(=O)CCCC | inactive | inactive |  | inactive | inactive | inactive | inactive | inactive | inactive | inactive | inactive | inactive | inactive | inactive | inactive | inactive |  |  |  | 
17 | NC[C@H]1O[C@H](O[C@H]2[C@H](O)[C@@H](O[C@H]3O[C@H](CO)[C@@H](O)[C@H](N)[C@H]3O)[C@H](N)C[C@@H]2N)[C@H](N)[C@@H](O)[C@@H]1O | inactive | inactive |  | inactive | inactive | inactive | inactive | inactive |  | inactive |  |  |  | inactive | inactive | inactive |  |  |  | 
18 | CC1(C)CC(N)CC(C)(C)N1 | inactive | inactive |  | inactive | inactive | inactive | inactive | inactive |  | inactive |  |  |  | inactive | inactive | inactive |  |  |  | 
19 | CCCCOCCCC | inactive | inactive |  | inactive | inactive | inactive | inactive | inactive | inactive | inactive | inactive | inactive |  | inactive | inactive | inactive |  |  |  | 
20 | CCCCCCCCCCCCCCCC/C=C/C1CC(=O)OC1=O (stereo not drawn) | inactive | inactive |  | inactive | inactive |  | 29.7 µM (active) | inactive |  | inactive |  |  |  | inactive | inactive | inactive |  |  |  | 
21 | CC1(C)C(=O)C(C)(C)C1=O | inactive | inactive | inactive | inactive | inactive | inactive | inactive | inactive |  | inactive |  |  |  | inactive | inactive |  | inactive | inactive | inactive | inactive
